Experimental data taken from the supplement of paper PMC10646978.
± gives the standard deviation.

Legend:
Details in all cases: modulator concentration 10 µM
[1] = system: RAW-Dual (murine macrophage reporter line); assay: NF-kB reporter (SEAP) activity fold change vs agonist alone; higher = enhanced NF-kB activity
Method in brief: (§1)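 RAW-Dual murine macrophage reporter cells were seeded at 50 000 per well in 384-well plates and pre-incubated 1 hour at 37 °C with compound pin-transferred to 10 μM final. After 1 hour, a PRR agonist was added and cells incubated overnight. Supernatant NF-κB (SEAP, QUANTI-Blue, 620 nm absorbance) and IRF (Lucia luciferase, QUANTI-Luc, luminescence) signals were divided by the mean agonist-only control on the same plate to give fold change. Two replicate plates were averaged, with errors by propagation.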

[2] = system: RAW-Dual (murine macrophage reporter line); assay: IRF reporter (Lucia luciferase) activity fold change vs agonist alone; higher = enhanced IRF activity
Method in brief: as §1

[3] = system: RAW-Dual (murine macrophage reporter line); assay: viability score (confluency relative to resting cells, overnight) (fraction); higher = more viable, active = viable (0.7 or more)
Method in brief: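 Compound was added at a final 10 μM to RAW-Dual macrophages in 384-well plates and left overnight. Confluency was imaged with IncuCyte, and two masks were generated in IncuCyte software over all imaged wells. Each viability score is confluency relative to resting cells, and a compound met the cutoff only when both masks were above 70% of resting cells.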

[4] = agonist: CpG ODN 1826 0.5 ug/mL

Row | Structure (SMILES) | NF-kB reporter [1, 4] | NF-kB reporter ([1]; agonist: LPS 0.1 ug/mL) | NF-kB reporter ([1]; agonist: MPLA […]) | IRF reporter ([2]; agonist: 3'3'-cGAMP 10 ug/mL) | IRF reporter ([2]; agonist: LPS 0.1 ug/mL) | IRF reporter ([2]; agonist: MPLA […]) | viability score [3]
1 | COc1ccc(-c2[nH]c(-c3ccccc3)nc2SCC(=O)NC2CCCC2)cc1 | 0.875 ± 0.061 | 1.07 ± 0.069 | 1.64 ± 0.11 | 0.892 ± 0.03 | 1.09 ± 0.095 | 1.11 ± 0.1 | 1 (active)
2 | COC(CNC(=O)C(C)(C)Oc1ccc(Cl)cc1)c1cccc(F)c1 (configuration not stated) | 1.27 ± 0.39 | 1.07 ± 0.055 | 1.14 ± 0.081 | 0.96 ± 0.035 | 0.959 ± 0.16 | 1.04 ± 0.18 | 0.973 (active)
3 | O=C(Nc1ccc(S(=O)(=O)Nc2ccc(F)cc2)cc1)C(F)(F)F | 0.992 ± 0.11 | 1.03 ± 0.069 | 0.93 ± 0.061 | 1.12 ± 0.027 | 1.37 ± 0.22 | 1.14 ± 0.098 | 1.01 (active)
4 | COc1ccccc1-n1ncc2c(C)nnc(SCC(=O)NCc3ccccc3Cl)c21 | 0.739 ± 0.33 | 0.987 ± 0.077 | 0.761 ± 0.19 | 0.781 ± 0.13 | 0.882 ± 0.15 | 0.781 ± 0.15 | 0.944 (active)
5 | CCC(=O)Nc1ccc(S(=O)(=O)NCC2CCN(c3ncc(F)cn3)CC2)c(C)c1 | 1.06 ± 0.096 | 1.2 ± 0.096 | 1.04 ± 0.065 | 1.79 ± 0.1 | 1.21 ± 0.11 | 1.08 ± 0.093 | 0.986 (active)
6 | CC1=C(C(=O)OCC2CCCO2)C(c2ccc([N+](=O)[O-])cc2)C2=C(CC(C)(C)CC2=O)N1 (configuration not stated) | 1.16 ± 0.19 | 0.887 ± 0.08 | 0.848 ± 0.078 | 0.553 ± 0.02 | 1.04 ± 0.23 | 0.984 ± 0.11 | 0.995 (active)
7 | O=C(O)c1cccnc1C(=O)O | 1.03 ± 0.087 | 1.04 ± 0.07 | 0.971 ± 0.022 | 0.941 ± 0.052 | 0.981 ± 0.12 | 0.867 ± 0.07 | 1 (active)
8 | Cc1cc(C)n(CC2CCN(Cc3ccc(Br)cc3)CC2)n1 | 0.933 ± 0.049 | 0.745 ± 0.063 | 0.74 ± 0.049 | 0.913 ± 0.05 | 1.19 ± 0.21 | 1.27 ± 0.39 | 0.626 (inactive)
9 | Cc1cccc(CCC(=O)N2CCCC(Oc3ccnc(C)n3)C2)c1 (configuration not stated) | 1.02 ± 0.09 | 1.14 ± 0.11 | 1.06 ± 0.15 | 0.731 ± 0.057 | 1.19 ± 0.085 | 1.16 ± 0.24 | 0.963 (active)
10 | O=S(=O)(c1ccc(-n2cccn2)cc1)N1CC(n2cc(C3CC3)nn2)C1 | 1.01 ± 0.068 | 1.11 ± 0.1 | 0.939 ± 0.066 | 0.966 ± 0.076 | 1.21 ± 0.077 | 0.999 ± 0.085 | 0.993 (active)
11 | CC(C)CSc1nnc2c(n1)[nH]c1ccccc12 | 1.06 ± 0.083 | 1.01 ± 0.072 | 0.967 ± 0.039 | 0.955 ± 0.2 | 1.05 ± 0.047 | 0.885 ± 0.14 | 0.998 (active)
12 | O=C(c1ccc2ccccc2n1)N1CCc2ncncc2C1 | 1.08 ± 0.054 | 1.04 ± 0.083 | 0.862 ± 0.044 | 0.956 ± 0.063 | 1.09 ± 0.18 | 1.11 ± 0.27 | 1.01 (active)
13 | CCOCC(=O)Nc1nc2c(C(F)(F)F)cccc2s1 | 1.16 ± 0.067 | 0.964 ± 0.11 | 1.06 ± 0.052 | 0.969 ± 0.039 | 1.04 ± 0.048 | 1.03 ± 0.14 | 0.989 (active)
14 | COc1ccc(N(CC(=O)N2CCc3ccccc3C2)S(C)(=O)=O)cc1Cl | 1.18 ± 0.12 | 1.05 ± 0.077 | 0.987 ± 0.059 | 1.06 ± 0.033 | 1.52 ± 0.12 | 1.11 ± 0.13 | 1.01 (active)
15 | COc1cc(C(=O)NCCCCc2ccccc2)cc(OC)c1OC | 1.09 ± 0.095 | 1.04 ± 0.068 | 0.994 ± 0.034 | 0.906 ± 0.14 | 0.993 ± 0.068 | 0.983 ± 0.14 | 0.995 (active)
16 | CCCCCCC1OCC2(CO)C(C)C=C(C)C1C2C (configuration not stated) | 0.532 ± 0.075 | 0.697 ± 0.082 | 0.716 ± 0.067 | 1.31 ± 0.075 | 1.05 ± 0.17 | 1.21 ± 0.24 | 0.898 (active)
17 | Cc1ccc(-n2nc(C(C)(C)C)cc2NC(=O)Nc2ccc(OCCN3CCOCC3)c3ccccc23)cc1 | 0.68 ± 0.13 | 0.658 ± 0.052 | 0.784 ± 0.077 | 1.19 ± 0.058 | 0.741 ± 0.14 | 0.844 ± 0.1 | 1.02 (active)
18 | O=C(Nc1cccc(Cl)c1Cl)c1cc2nc(-c3ccco3)cc(C(F)(F)F)n2n1 | 0.9 ± 0.054 | 1.01 ± 0.08 | 0.918 ± 0.055 | 0.864 ± 0.029 | 1.25 ± 0.082 | 1.21 ± 0.16 | 1 (active)
19 | Cc1ccccc1CC(CC(=O)O)C(=O)O (configuration not stated) | 1.1 ± 0.089 | 0.979 ± 0.12 | 0.93 ± 0.094 | 1.03 ± 0.048 | 1.21 ± 0.12 | 1.3 ± 0.19 | 1.03 (active)
20 | C=C1CCN([C@H](C)[C@](O)(Cn2cncn2)c2ccc(F)cc2F)CC1 | 1.21 ± 0.12 | 0.941 ± 0.11 | 0.986 ± 0.095 | 1.19 ± 0.054 | 1.73 ± 0.16 | 1.3 ± 0.15 | 0.134 (inactive)
21 | C[C@H]1O[C@H]1P(=O)(O)O.NC(CO)(CO)CO | 0.922 ± 0.053 | 1.05 ± 0.064 | 0.977 ± 0.079 | 0.937 ± 0.036 | 1.06 ± 0.15 | 0.989 ± 0.2 | 0.994 (active)
22 | O=C(NC12CC3CC(CC(C3)C1)C2)N1CCOCC1 | 0.95 ± 0.16 | 1.02 ± 0.084 | 0.989 ± 0.12 | 0.993 ± 0.027 | 1.22 ± 0.21 | 1.32 ± 0.17 | 0.967 (active)
23 | CCCCOc1ccc(C(=O)Nc2cc(-c3nc4ccccc4o3)ccc2OC)cc1 | 1.08 ± 0.066 | 1.08 ± 0.089 | 0.965 ± 0.025 | 0.965 ± 0.042 | 1.06 ± 0.049 | 1.02 ± 0.098 | 1 (active)
24 | Cc1cc(I)cc2c1NC(c1cccc([N+](=O)[O-])c1)C1CC=CC21 (configuration not stated) | 0.921 ± 0.079 | 0.795 ± 0.058 | 0.867 ± 0.089 | 0.497 ± 0.039 | 1.17 ± 0.23 | 1.13 ± 0.25 | 1.02 (active)
25 | OCCOCCN1CCN(C(c2ccccc2)c2ccc(Cl)cc2)CC1 (configuration not stated) [Prestw-133] | 1.07 ± 0.083 | 0.934 ± 0.071 | 1.07 ± 0.11 | 0.763 ± 0.024 | 1 ± 0.14 | 1.01 ± 0.21 | 1.04 (active)
26 | CCCCn1c(CNC(=O)c2cccs2)nc2ccccc21 | 0.926 ± 0.077 | 0.98 ± 0.06 | 1.03 ± 0.061 | 1.03 ± 0.06 | 1.15 ± 0.093 | 0.921 ± 0.15 | 0.983 (active)
